# Screen size: about 69,000 compounds; about 950 (1.4%) showed an effect of 50% or more. This excerpt belongs to a sample that is enriched for strong results.
# System: Mycobacterium tuberculosis
# Test: Cornell M. t heat shock assay; note: in the data most compounds retested in dose-response had high values
# Type: functional, organism-based
# Set-up: dose or concentration left out as unconfirmed
row,Structure (SMILES),Percent Effect
1,CN(C)c1nc(N)nc(CN2CCCC2c2ccsc2)n1 (stereo not drawn),64.16%
2,N#Cc1cccnc1NCc1ccc(S(=O)(=O)NC2CC2)cc1,26.85%
3,O=S(=O)(NCCNc1ccc(-n2cccc2)nn1)c1cccs1,103.8%
4,Cc1cc(C(=O)N2CCN(c3nc4c(C(C)C)cccc4s3)CC2)on1,-0.7761%
5,Clc1ccc2cccnc2c1CN1CCCC(Cn2cncn2)C1 (stereo not drawn),18.36%
6,O=C(O)C(F)(F)F.c1cncc(N2CC[C@@H]3CN(CC4CC4)C[C@@H]3C2)c1,-51.37%
7,O=C(C[S+]([O-])Cc1cccc(Cl)c1)NC1CCCC1 (stereo not drawn),-6.776%
8,Cc1nn(C)cc1-c1cncn1CCN(C)C1CCCC1.Cl,1.181%
9,Cc1cc(C(=O)N2CCN(C)CC2)nn1CC(=O)NCc1ccccn1.Cl,-24.19%
10,O=C(O)C(F)(F)F.O=C(O)C(F)(F)F.c1csc(CN2C[C@@H]3COC[C@]3(COCc3ccncc3)C2)c1,-17.61%
11,CCN(CC)C(=O)CSc1nnc(CCNC(=O)OC(C)(C)C)o1,3.451%
12,Cc1ccc(O)c(CN(CCCn2ccnc2)Cc2ccc(C)s2)c1.O=C(O)CC(O)(CC(=O)O)C(=O)O,105.6%
13,O=C(Nc1ccc(F)cc1)C1CSCN1 (stereo not drawn),55.12%
14,CC(C)(C)C(=O)N1C[C@H](c2ccsc2)[C@H]2CN(C3CCCC3)CC[C@H]21.Cl,-4.306%
15,CNc1cc(C2CN(Cc3scnc3C)CCO2)nc(C)n1 (stereo not drawn),67.88%
16,Cc1cc(F)ccc1-c1ccccc1CC1CNCCNC1=O.Cl (stereo not drawn),10.68%
17,Cc1cc(NCCNc2ncccc2C)n2nc(C)cc2n1,16.17%
18,CC(C)COC(=O)N1CC(=O)N(CCc2ccccc2)CC(O)C1 (stereo not drawn),34.47%
19,CC(C)c1n[nH]c(C(=O)Nc2ccccn2)c1Br,-0.4918%
20,CNC(=O)[C@@H]1C[C@H]2CN(Cc3ccco3)C[C@H]2N1C.O=C(O)C(F)(F)F.O=C(O)C(F)(F)F,-19.75%
21,COC1CN(C(=O)OCC(C)C)CCC(=O)N(C)c2ccccc21 (stereo not drawn),53.04%
22,COc1cccc(CN2CCC3(CCN(C(=O)[C@H]4CCCO4)CC3)C2)c1.O=C(O)C(F)(F)F,-2.359%
23,CC(C)Cc1cc(C(=O)NC(C)(C)c2nnc(N)s2)n(C)n1,18.34%
24,Cc1ncc2c(n1)C1(CCN(C(=O)C3CC3)CC1)OCC2.Cl,6.327%

row,Structure (SMILES),Percent Effect
1,O[C@@H]1CN(Cc2cccnc2)C[C@H]1Oc1ccccc1,-6.962%
2,O=C(O)C(=O)O.c1coc(CN2CCC(c3ccc4c(c3)OCO4)CC2)c1,5.355%
3,COc1nccnc1-c1cc(NC2CCNCC2)nc2[nH]ccc12,-16.125%
4,CCc1ncnc2c1CCN(Cc1ccc3c(c1)OCO3)CC2.O=C(O)C(F)(F)F,-11.62%
5,COc1cccc(Nc2nc(C3CCNCC3)c3ccccn23)c1.Cl,10.85%
6,O=C(O)C(F)(F)F.O=C(O)C(F)(F)F.O=C(O)CN1CCC(F)(F)C2(CCN(c3ccccn3)C2)C1 (stereo not drawn),-7.749%
7,CN(CCCc1ccccc1)Cc1nc2c(cnn2C)c(=O)[nH]1,59.96%
8,CC(C)c1noc(CS(=O)(=O)CC(=O)NCc2cccs2)n1,58.74%
9,OC1CCN(CCNc2ncc3c(n2)CCN3c2ccccc2)CC1,-5.755%
10,Cc1nn(C)c(C)c1S(=O)(=O)NCCn1ccc(-c2cccs2)n1,-25.61%
11,CCn1cc(N2Cc3nc(N(C)C)ncc3C2=O)cn1,8.315%
12,CN(Cc1nc2ccccc2n1C)CC1CCCN1c1cccnn1 (stereo not drawn),101.2%
13,CCOCc1cnc2n1CCN(C(=O)c1cn(C)c3ccccc13)C2C (stereo not drawn),8.997%
14,Fc1ccc(CNCC2OCCc3cn(CC4CC4)nc32)cc1.O=C(O)C(F)(F)F.O=C(O)C(F)(F)F (stereo not drawn),12.69%
15,O=C(N1CCCC1)N1CCO[C@H]2[C@@H](Oc3ccccn3)CC[C@@H]21.O=C(O)C(F)(F)F,0.1764%
16,CN1CC2(CCN(CC3CC3)CC2)COc2ccccc2S1(=O)=O.O=C(O)C(F)(F)F,-26.67%
17,O=C1NCCCC1NC(=O)C1(c2cccc(Cl)c2)CCC1 (stereo not drawn),0.8202%
18,O=C(O)CCCC(=O)N1CCC(c2noc3cc(F)ccc23)CC1,20.09%
19,CC(Cn1cccn1)NCc1csc(COc2ccccc2)n1 (stereo not drawn),96.83%
20,COCCN1CCC2(CC1)CC(OCC1CC1)c1ccc(C)cc12 (stereo not drawn),53.27%
21,Cc1ccc(CN2C[C@@H]3C[C@H](C(=O)NCC4CC4)N(C)[C@@H]3C2)o1.O=C(O)C(F)(F)F.O=C(O)C(F)(F)F,-27.97%
22,CC(Cn1ccnc1)NCc1cc(Br)c2c(c1)OCO2.Cl (stereo not drawn),-15.88%
23,CCc1noc(CS(=O)(=O)Cc2ccccc2Cl)n1,95.51%
24,Cc1cc(N2CCN(Cc3cn(C)nc3C)CC2)cc(C2CCCN2)n1.Cl (stereo not drawn),-11.47%

row,Structure (SMILES),Percent Effect
1,COc1cc(CNCC(O)c2ccccc2)cc2c1OCO2.Cl (stereo not drawn),-7.292%
2,CCOCc1cnc2n1CCN(C(=O)c1cccc3c1OCCO3)C2C (stereo not drawn),51.66%
3,O=C(NCC(O)c1ccc(F)c(F)c1)c1ccccc1F (stereo not drawn),-2.812%
4,Cc1noc(C)c1CN1C[C@H]2CN(Cc3cccc(F)c3)C[C@H]2C1.O=C(O)C(F)(F)F.O=C(O)C(F)(F)F,1.076%
5,N#Cc1ccc(N2CCCC3(CCC(=O)N3CC3CC3)CC2)nc1.O=C(O)C(F)(F)F (stereo not drawn),42.6%
6,O[C@@H]1CN(CC2=Cc3cc(Cl)ccc3OC2)CC[C@H]1N1CCCCCC1,85.47%
7,Cc1c(Cl)c(CN2CCCC2Cn2cncn2)nc2ccccc12 (stereo not drawn),54.06%
8,CN(C)CC1CN(Cc2cccc(C#N)c2)Cc2nccn2C1.O=C(O)C(F)(F)F.O=C(O)C(F)(F)F (stereo not drawn),-5.749%
9,CN1C(=O)CC(c2cnn(C)c2)C12CCN(C(=O)c1ccncc1)CC2.O=C(O)C(F)(F)F (stereo not drawn),-21.56%
10,Cn1nccc1-c1nnn2c1COCC(CNC1CCOCC1)C2.O=C(O)C(F)(F)F.O=C(O)C(F)(F)F (stereo not drawn),3.559%
11,Cc1oncc1C(=O)N[C@@H]1CN(CC2CC2)C[C@@H]2CCCO[C@@H]21.O=C(O)C(F)(F)F,28.88%
12,Cc1c(CN2CCc3nc4sccc4c(=O)n3CC2)cnn1C.Cl,-11.07%
13,COc1ccc(CN2CCC3(CC2)CCN(CC(=O)N(C)C)C3=O)cc1.O=C(O)C(F)(F)F,1.282%
14,O=C(NCc1cccnc1)N1CCc2ncnc(NC3CC3)c2CC1.O=C(O)C(F)(F)F,-0.2594%
15,O=C(NC1CCCC1)c1nc2c(o1)CN(C(=O)CCO)C2,6.229%
16,Cc1ccc(CN2CCn3c(CN(C)C(C)C)cnc3C2)s1.O=C(O)C(F)(F)F.O=C(O)C(F)(F)F,-14.26%
17,O=C(Nc1nc2c(s1)CCC2)NC1CCCC1,7.852%
18,Cc1cccnc1CN(C)C(C(=O)O)c1ccc(-c2ccn[nH]2)cc1 (stereo not drawn),46.05%
19,CC(C)N(C(=O)Cn1c(-c2ccco2)cc2cccnc21)C(C)C.Cl,22.85%
20,Cc1ccc2nc(C3CCCN3Cc3scnc3C)[nH]c2c1 (stereo not drawn),1.494%
21,O=C(Nc1ccccc1)c1ccc2c(c1)C1(CCCCC1)CN2.O=C(O)C(F)(F)F,67.01%
22,CN(C)C(=O)CO[C@H]1CN(Cc2ccsc2)[C@@H]2COC[C@H]12.O=C(O)C(F)(F)F,37.89%
23,Cc1ccccc1N1CCN(c2cc(N(C)C)ncn2)C(C)C1 (stereo not drawn),21.52%
24,CCOc1cccc2c1OCC(=O)N(c1ccc3c(c1)OCO3)C2,-8.154%

row,Structure (SMILES),Percent Effect
1,COc1c(CNC(c2nccn2C)C(C)C)c(C)nn1C (stereo not drawn),2.612%
2,COc1cc([C@@H]2N[C@H](c3nccs3)Cc3ccsc32)cc(OC)c1OC,-5.187%
3,CN(C)C(=O)N1CCN(c2ccc3ccc(C(=O)NC4CC4)cn23)CC1,-6.605%
4,CCCn1ccnc1CNC(=O)C1COc2cc(OC)ccc2C1 (stereo not drawn),80.42%
5,Cc1nc(C)c(C(C)NCc2cnc(N3CCOCC3)nc2)s1.Cl (stereo not drawn),-16.16%
6,COCCNC(=O)Cn1c(-c2ccc(Cl)cc2)nc(C)c(CCO)c1=O,50.09%
7,COC(=O)N1CCC(Nc2cccc(F)c2C#N)CC1,83.06%
8,CCc1c(C)sc2ncnc(N3CC[C@@H](N4CCOCC4)[C@H](O)C3)c12,11.35%
9,CCc1noc(CN2C[C@H]3CC[C@@H]2CN(C2Cc4ccccc4C2)C3)n1,18.74%
10,Cc1nn(C)c(C)c1S(=O)(=O)N1C[C@@H]2C[C@@H](C)O[C@@H]2C1.O=C(O)C(F)(F)F,3.558%
11,Cc1ccc2c(c1)SCC(=O)N2CC(=O)N1CCCC1c1nccs1 (stereo not drawn),34.79%
12,CCN(CC)c1ncc(CNC2CCc3ncnn3C2)s1 (stereo not drawn),0.07548%
13,CCCc1cc(NCCn2cccn2)n2ncnc2n1,8.061%
14,COc1cccc([C@@H]2N[C@H](c3nccs3)Cc3ccsc32)c1OC,50.14%
15,CN(C)[C@@H]1CCN(C(=O)c2cccc(C#N)c2)[C@H]1Cc1cnn(C)c1.O=C(O)C(F)(F)F,5.533%
16,CO[C@@H]1CO[C@@]2(CCCN(Cc3nc(C)cs3)C2)C1.O=C(O)C(F)(F)F,0.7459%
17,Cc1cc(C)n(-c2cncc(NCCNC(=O)C(C)C)n2)n1,-20.98%
18,COc1ccc(CNC(=O)CN2CCc3ccccc32)cc1,-48.79%
19,O=C(CC1CC2(CCN(CC3CC3)CC2)c2ccccc21)NC1CCC1.O=C(O)C(F)(F)F (stereo not drawn),-33.11%
20,CC(Cn1cccn1)NCc1nc(-c2ccccc2Cl)no1 (stereo not drawn),1.662%
21,Cc1ccc(N2CC[C@H]3C[C@H](C(=O)NCc4ccco4)O[C@@H]3C2)cc1.O=C(O)C(F)(F)F,4.102%

# — ChEMBL document CHEMBL3988442, “University of Dundee, Small-Polar-MMV Screening Library” (2021)
